TGFb inhibitor = inhibitors of TGF-b signaling | HepG2 CAGA-GFP TGF-b/SMAD3 reporter, GFP fluorescence, 18 h; TGF-beta stimulated, 500 pg/mL final | Potency, µM (series often up to 46.1 µM), actives largely listed as inhibitors | 1.2% of 410,000 active | AID 588855; note: nearly all actives have a fitted effect of over 65% in size
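TGF-beta reporter screen: HEPG2 CAGA-GFP, 1% FBS, 500 pg/mL TGF-beta final, 18 h; per-cell GFP summed per well; curves fitted and categorized by class.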
HepG2 tox = counter-screen for TGF-b inhibitors: cytotoxicity in HepG2 cells; AID 588856; HepG2 CAGA-GFP viability, ATP luminescence, 18 h; 0.76% of 410,000 active; Potency, µM (titrated, usually from 46.1 µM), actives largely listed as cytotoxic
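CellTiter-Glo luminescence gave cytotoxicity after 18 hours at 37 degrees C. The cells were HepG2 CAGA-GFP in 1% FBS DMEM, stimulated with 500 pg/mL TGF-beta after compound addition. %Activity was normalised to no-cell wells (complete cell-killing) and DMSO (no toxicity), and curves were fitted and classified.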
ATXN viability = cell viability loss in ATXN counter-screen; S2 cells (HEK-293 line with an ATXN2-luciferase reporter) viability, CellTiter-Fluor protease fluorescence, 24 h; Potency, µM (highest dose often 56.7 µM), hits mostly cytotoxic; 0.49% of 400,000 active; AID 651635; note: nearly all actives have a fitted effect of over 40% in size
ATXN2 expr inh = inhibitors of ATXN2 expression | HEK-293 ATXN2-luciferase reporter, luminescence, 24 h | Potency, µM (titrated, usually from 57 µM), actives largely listed as inhibitors | 0.72% of 360,000 active | AID 1745845; note: nearly all actives have a fitted effect of over 55% in size
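ATXN2-luciferase reporter cells (luciferase flanked by upstream and downstream ATXN2 gene portions) were treated 24 h at 37 °C with compounds at up to 57 uM. SteadyGlo luminescence gave expression; GF-AFC fluorescence gave viability.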
ALOX12 inh = inhibitors of human 12S-lipoxygenase ALOX12; Potency, µM (doses to about 108 µM), hits mostly inhibitors; purified 12hLO, xylenol orange hydroperoxide absorbance; 1.1% of 580,000 active; P18054; AID 1671190
Target sequence (P18054 whole entry, looked up): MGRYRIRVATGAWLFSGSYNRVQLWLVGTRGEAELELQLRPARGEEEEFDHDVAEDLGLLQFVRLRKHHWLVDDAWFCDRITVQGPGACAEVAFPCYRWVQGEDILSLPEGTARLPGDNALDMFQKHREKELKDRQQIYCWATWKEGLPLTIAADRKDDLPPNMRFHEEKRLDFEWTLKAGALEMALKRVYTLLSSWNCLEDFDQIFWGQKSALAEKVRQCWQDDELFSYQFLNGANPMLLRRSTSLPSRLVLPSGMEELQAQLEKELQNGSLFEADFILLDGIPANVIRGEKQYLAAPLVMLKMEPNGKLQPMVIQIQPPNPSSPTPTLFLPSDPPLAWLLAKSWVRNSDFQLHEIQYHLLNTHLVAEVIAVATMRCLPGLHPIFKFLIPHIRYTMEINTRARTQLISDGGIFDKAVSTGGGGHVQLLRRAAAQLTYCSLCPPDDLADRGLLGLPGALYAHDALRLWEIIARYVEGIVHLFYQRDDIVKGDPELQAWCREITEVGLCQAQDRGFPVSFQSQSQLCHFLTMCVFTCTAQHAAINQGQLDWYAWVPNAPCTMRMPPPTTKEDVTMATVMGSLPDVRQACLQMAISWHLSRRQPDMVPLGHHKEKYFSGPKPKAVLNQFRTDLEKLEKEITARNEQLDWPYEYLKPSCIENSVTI
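Purified human 12hLO (150 nM final) in 25 mM Hepes, 0.01% Triton X-100, pH 7.0 was preincubated 15 min at room temperature with compound. Then 40 uM arachidonic acid was added, 30 min. Hydroperoxide was read by Fe-XO absorbance ratio 573/405 nm.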
Numbers stand for hits; - = inactive; ? = inconclusive; . = no result shown; ! = not confirmed by another sample; [ ] = remark or other dose. A selection: hits, their analogues and other compounds. The true share with any hit is near 2.7%. Calls come from the whole dose curve; as a rule, active = well fitted curve in the direction sought with a large enough effect; inconclusive = small, poorly fitted or top-dose-only effect, or another doubt; inactive = no such curve, though single readings can be large; an effect the other way counts as inactive or inconclusive.

SMILES	TGFb inhibitor	HepG2 tox	ATXN viability	ATXN2 expr inh	ALOX12 inh
CCN1/C(=C\C=C(C(C)=O)C(C)=O)Sc2ccccc21	-	-	-	-	-
CC1(C)CCC(c2ccc(Cl)cc2)=C(CN2CCN(c3ccc(C(=O)NS(=O)(=O)c4ccc(N[C@H](CCN5CCOCC5)CSc5ccccc5)c(S(=O)(=O)C(F)(F)F)c4)cc3)CC2)C1	?	5.6µM	.	?	-
Nc1c(Cl)cccc1C(=O)OCc1nc(N)c2ccccc2n1	.	.	.	.	-
c1csc(CNc2nc(-c3ccc4c(c3)OCO4)nc3ccccc23)c1	.	.	.	.	11µM
CCc1ccc(-c2nc3c(=O)n(C)c(=O)nc-3n(CC)n2)cc1	0.891µM	1.26µM	.	.	.
O=c1oc2ccccc2c(NCC2CCCCC2)c1NS(=O)(=O)c1ccc(Cl)cc1	.	.	.	.	-
CC(=O)c1ccc(Nc2cc(C)nc3c(C)cc(C)cc23)cc1	11.2µM	-	.	?	-
Cc1ccccc1CN1C(=O)C(O)(CC(=O)c2cccc(Br)c2)c2ccccc21 (configuration not stated)	12.6µM	12.6µM	.	.	-
O=C(O)c1cc(N/N=C/c2ccc3c(c2)OCCO3)ccc1Cl	-	-	-	4.47µM	-
S=C(NCCCN1CCOCC1)Nc1ccc(Nc2ccccc2)cc1	-	-	-	-[11.3 µM]	-
C[C@@H](c1ccccc1)N1C[C@H](COCc2ccccc2)Oc2cc(N3CC[C@@H](N(C)C)C3)ccc2S1(=O)=O	.	.	22µM	28µM	?
CNC(=O)c1cc(Oc2ccc(NC(=O)Nc3ccc(Cl)c(C(F)(F)F)c3)cc2)ccn1	?	16µM!	16µM	18µM!	-
COc1cccc(Nc2nc3ccccc3nc2NS(=O)(=O)c2ccc(C)c(C)c2)c1	.	.	.	.	-
COC(=O)CSc1cccc2c1C(=O)CC2c1ccccc1 (configuration not stated)	-	-	-	.	-
CC(C)(CNC(=S)NCCc1ccccc1)CNC(=S)NCCc1ccccc1	15.8µM	-	?	?	20µM
CC(C)C[C@@H](CN1CCC[C@@H]1CN1C(=S)NC[C@@H]1Cc1ccccc1)N1C[C@H](Cc2ccc(O)cc2)N(CC2CCCCC2)C1=S	?	-	?	-	-
CCOC(=O)c1c(NC(C)=O)sc2c1CCC(C=O)=C2Sc1ccccc1	?	-	.	28.2µM	?
CCN1CCN(c2ncc3c(n2)CCN(Cc2cc(Br)cs2)C3)CC1	-	-	-	-	11µM
COc1ccc2nc(Nc3sc4c(c3C(N)=O)CCCC4)sc2c1	?	-	-	-	22µM
Clc1ccc(C2=Nn3c(nnc3-c3cc(-c4ccccc4)n[nH]3)SC2)cc1	?	16µM	.	?	-
CCNc1ncc2nc(-c3cc(F)cc(F)c3)c(=O)n(CCc3ccccc3)c2n1	.	.	.	.	11.2µM
Cc1cc(CNC(=O)Cc2ccc(-n3cnnn3)cc2)c2[nH]c(C)c(C)c2c1	.	.	.	.	-
O=C(Nc1ccc(OC(F)F)cc1)c1nc(S(=O)(=O)Cc2ccccc2F)ncc1Cl	13µM	11µM	.	.	?
COc1ccc(NC(=O)C2=NO[C@@H]3CN(Cc4ccc(F)cc4)C[C@H]23)cn1	.	.	.	.	-
COC(=O)C1=C(C(=O)c2ccccc2)C(c2ccccc2)n2nnnc2N1 (configuration not stated)	-	-	20µM	?	?
SMILES	TGFb inhibitor	HepG2 tox	ATXN viability	ATXN2 expr inh	ALOX12 inh
COCCn1c(=O)c2c(nc(-n3nc(C)cc3C)n2Cc2ccc(OC)cc2)n(C)c1=O	.	.	.	.	-
CCN(CC)c1nc2ccccc2nc1C(=O)Nc1cc(C)ccc1C	.	.	.	.	-
C/C=C\C=C/C(=O)Nc1cccc(C2=NOC3(C2)C[C@H](C(N)=O)N(C(=O)CC)C3)c1 (some centres not stated)	-	-	-	-	-
CC(=O)Nc1ccc(S(=O)(=O)NC2(C(F)(F)F)C(=O)Nc3c2c(=O)[nH]c(=O)n3Cc2cccnc2)cc1 (configuration not stated)	-	2.8µM	-	-[11.3 µM]	-
Cc1ccc(-n2nnnc2SCC(=O)N2CCN(CC(=O)N3CCCC3)CC2)c(C)c1	.	.	.	.	-
COc1ccc(-c2cc(C#N)nc(Cl)n2)cc1	?	-	?	-	4.5µM
CCOC(=O)c1c(C)[nH]c(C)c1C=O	-	-	-	-	-
COc1ccc(C)cc1NCc1ccc([N+](=O)[O-])cc1	-	-	.	-	-
CCOc1cc(CNC(=O)c2ncoc2-c2cccc(Cl)c2)ccc1OC	.	.	.	.	-
O=C(CNC(=O)OCc1ccccc1)NCC(=O)N1CCCC1C(=O)OCc1ccccc1 (configuration not stated)	?	11µM	-	-	-
COCCNC(=O)c1cc(-c2ccc(Cl)cc2)nc2ccccc12	.	.	.	.	-
COc1cccc(C(=O)C(=O)NC(C)(C)C)c1	.	.	.	.	-
Oc1ccc(N=Nc2c(O)ccc3ccccc23)cc1	?	14µM	?	-	?
CC(=O)NC(c1cccc([N+](=O)[O-])c1)c1c(OC(C)=O)ccc2ccccc12 (configuration not stated)	-	-	-	-	-
O=c1c(Cl)c(N2CCN(S(=O)(=O)c3ccccc3F)CC2)cnn1Cc1ccccc1	.	.	.	.	-
COc1cc(C#N)ccc1OC(C)C(=O)Nc1cccc(C)c1 (configuration not stated)	.	.	.	.	-
O=C(O)c1cc(O)c2ccccc2c1O	.	.	.	.	71µM
CC(C)Cn1c(-c2ccc(S(=O)(=O)N3CCCC3)cc2)csc1=Nc1ccccc1	-	-	-	-	?
COc1ccc(C(=O)NC(=S)Nc2ccccc2N2CCOCC2)cc1Br	-	-	-	-	16µM
CC(C)c1ccccc1NS(=O)(=O)c1ccc(CCC(=O)O)cc1	.	.	.	.	-
O=S(=O)(O)c1cccc2cccc(Nc3ccccc3)c12	-	-	.	-	40µM
CC1=C(C(=O)OC(C)(C)C)C(c2cccc3ccccc23)NC(=S)N1 (configuration not stated)	.	.	.	.	-
COc1ccc2sc(NC(=O)c3ccco3)nc2c1	-	-	-	-	8.9µM
COc1cc2nc(Nc3ccc(C)c(C)c3)nc(N)c2cc1OC	?	-	?	?	?
COc1ccc(CNCCc2ccc([N+](=O)[O-])cc2)c(OC)c1OC	-	-	-	.	7.9µM
SMILES	TGFb inhibitor	HepG2 tox	ATXN viability	ATXN2 expr inh	ALOX12 inh
Cc1c(C)n(CCC#N)c2ccccc12	-	-	?	-	-
Cc1cc(C)c2c(=O)n(CC(=O)Nc3ccc(Cl)cc3)sc2n1	?	-	?	-	1.26µM
COc1ccccc1CNC1(Cc2cc(-c3ccccn3)on2)COC1	.	.	.	.	-
COc1ccccc1Nc1ccc(Nc2ccccc2OC)nn1	-	-	-	-	-
CCC(CO)Oc1cc(NCc2ccc(O)cc2)c2ncn(C(C)C)c2c1 (configuration not stated)	-	-	-	-	-
COc1cc(CNCCc2c[nH]c3ccccc23)ccc1OCc1ccccc1F	?	12.6µM	?	?	-
COc1ccc(OC)c(NC(=O)c2c(NCc3ccc(N(C)C)cc3)sc3c2CCCC3)c1	-	-	22.4µM	?	?
O=C(CCc1ncc(-c2ccc(F)cc2)o1)Nc1ccccc1N1CCOCC1	.	.	.	.	-

High-throughput results deposited in PubChem BioAssay by National Center for Advancing Translational Sciences (NCATS).
